# Source: PubChem BioAssay (EPA / NIEHS)
# Activity calls are given as the source filed them. Rule for the calls: active = hit-call score of the fitted dose curve at least 0.9, where 1 is the maximum; inactive = score below 0.9.
# Assay: CCTE_Shafer_MEA_dev_burst_duration_mean: CCTE's Neural Network Formation Assay for Mean Burst Duration, Shafer Lab (AID 2284045);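 for AC50: curve fitted for loss meaning shorter burst duration than DMSO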
# Method in brief: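 Read-out: average first-to-last-spike interval within single-electrode bursts, averaged over bursting electrodes per well, then summarised as area under the curve across days 5, 7, 9 and 12. Developing rat cortical networks were exposed from day 0.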
Structure (SMILES),AC50,outcome
CN(C)CCCN1c2ccccc2Sc2ccc(Cl)cc21,4.79 µM (active),
OCC(O)CO,,inactive
O=C1NC(=O)C(c2ccccc2)(c2ccccc2)N1,,inactive
CC(=O)CC(c1ccccc1)c1c(O)c2ccccc2oc1=O (configuration not stated),,inactive

# Assay: CCTE_Shafer_MEA_dev_interburst_interval_mean: CCTE's Neural Network Formation Assay for Mean Interburst Interval, Shafer Lab (AID 2284046);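 note: well-mean interburst interval of bursting electrodes as AUC over four recording days; curve fitted for decrease in interburst interval relative to DMSO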
# Method in brief: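 Recordings on days 5, 7, 9 and 12 give well-mean interburst interval across actively bursting electrodes, summarized as area under the curve. Cultures: rat cortical neurons, continuous exposure from day 0, compound renewed at feeds; decrease analyzed versus DMSO.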
Structure (SMILES),AC50,outcome
CN(C)CCCN1c2ccccc2Sc2ccc(Cl)cc21,7.95 µM (active),
OCC(O)CO,,inactive
O=C1NC(=O)C(c2ccccc2)(c2ccccc2)N1,,inactive
CC(=O)CC(c1ccccc1)c1c(O)c2ccccc2oc1=O (configuration not stated),,inactive

# Assay: CCTE_Shafer_MEA_dev_inter_network_spike_interval_mean: CCTE's Neural Network Formation Assay for Mean Inter-network Spike Interval, Shafer Lab (AID 2284047)
# Procedure: CCTE_Shafer_MEA_dev assay is conducted using Axion Biosystems 48 well microelectrode array (MEA) plates and Maestro recording system. Each well of the MEA plate contains a grid of 16 microelectrodes embedded in the culture surface. Electrically active cells, such as neurons, can be cultured over the electrodes, and electrical activity in these cells can be recorded extracellularly. The spontaneous firing of neurons is captured from each electrode on a microsecond timescale providing both temporally and spatially precise data. […] The CCTE_Shafer_MEA_dev assay uses primary cultures of rat cortical neurons. Recordings are made on days post-plating 5, 7, 9 and 12. As these cultures mature over time, neural networks develop functional activity and form cohesive networks in which electrical activity can be highly coordinated. CCTE_Shafer_MEA_dev_inter_network_spike_interval_mean is 1 of 19 assay components of the CCTE_Shafer_MEA_dev assay. It measures the average time interval between network spikes (temporally-clustered groups of actional potential firing across multiple electrodes) as the average time between peaks of consecutive network spikes during a recording in a microelectrode array (MEA) using Axion Biosystems Maestro 768 channel amplifier with the AxIS adaptive spike detector. To collapse across multiple recordings made on days post-plating 5, 7, 9 and 12, the trapezoidal area-under-the-curve of the component is calculated.Data from the assay component CCTE_Shafer_MEA_dev_inter_network_spike_interval_mean was analyzed into 1 assay endpoint. This assay endpoint, CCTE_Shafer_MEA_dev_inter_network_spike_interval_mean, was analyzed in the negative analysis fitting direction relative to DMSO as the negative control and baseline of activity. Using a type of functional reporter, gain or loss-of-signal activity can be used to understand electrical activity.
# On the day prior to culture, each well was coated thoroughly with 150 uL of 0.05% polyethyleneimine (PEI, Sigma Cat P3143) in 50 mM HEPES (Sigma Cat H7523) at a pH of 8. The plate was incubated at 37C for one hour. PEI was rinsed out with 500 uL of sterile water three times. Plates were stored at 4C until the day of culture. This culture was plated at a seeding density of 1.5 x 10^5 cells/well on a 48-well MEA plate, prepared as described above. Cells were administered via a 25 uL media/laminin ([…]; Sigma Cat L2020-1MG) drop directly onto the microelectrode array, as adding the cells with the laminin results in better attachment than pre-coating with laminin. After 2 hours, an additional 475 uL of cortical media was added and the cells returned to the incubator. Exposure starts at day 0 of plating and is continued over twelve days of network development until the experiment is terminated. Cells are fed with fresh medium on DIV 5 and 9, following the recordings on those days. The entire volume of media in the well is exchanged and any vehicle or compound treatment is renewed. Complete details are found in OP-NHEERL/ISTD/SBB/TJS/2015-03-r0 (available on request, email shafer.tim@epa.gov). Measurement of the electrical activity is non-invasive, and recordings can be made from the same plate over multiple different days of the culture. In cortical neurons, this allows for the measurement of extracellular action potentials over the period during which networks form in the MEA plate.
row,Structure (SMILES),outcome
1,CN(C)CCCN1c2ccccc2Sc2ccc(Cl)cc21,inactive
2,OCC(O)CO,inactive
3,O=C1NC(=O)C(c2ccccc2)(c2ccccc2)N1,inactive
4,CC(=O)CC(c1ccccc1)c1c(O)c2ccccc2oc1=O (configuration not stated),inactive
